16 compounds from PubChem BioAssay AID720650 (Broad Institute, 2013) can be followed below.

A number with no mark means an inactive call. The source made the active and inactive calls. The rule behind the calls is not given here. Where only a bound is given, the exact number is not on record here.

This assay in a line: Biochemical counterscreen for C difficile toxins, absence of UDPG, inhibitor dose response (AID 720650). As to conditions: series mostly up to 19.5 µM.
Regarding `CCC(=O)Nc1ccc2c(c1)OC[C@H](C)N(C(=O)NC(C)C)C[C@H](C)[C@H](OC)CN(C)C2=O`, the AC50 entry is “inactive”.
The same measure for `C=C1CCN(Cc2ccccc2)S(=O)(=O)c2ccccc21`: “inactive”; for `CNC(=O)C[C@H]1CC[C@@H]2[C@@H](COc3ccc(NC(=O)c4ccc(OC)cc4)cc3C(=O)N2C)O1`: “inactive”.
The figure for `Cc1cc(C)c(S(=O)(=O)c2ccc(Cl)cc2C)c(Cl)n1` is greater than 39 µM.
The entry for `Cn1ncc(Br)c1C(=O)N/N=C/c1cccc(OC2CSC2)c1` is “inactive”; for `O=C(Nc1nnc(-c2ccco2)o1)C1CC1` it is greater than 39 µM.
As to `O=c1c2ccccc2nc(/C=C/c2ccc(O)cc2)n1-c1ccccc1O`, the AC50 was greater than 39 µM.
Take `COc1cc(/C=C/C(=O)OCC(=O)N(C)Cc2ccccc2)ccc1O`: the AC50 result is “inactive”.
The same measure for `CCCCNC(=O)C1CCN(S(=O)(=O)c2c(C)noc2/C=C\c2ccc(OC)cc2)CC1`: “inactive”; for `Cn1c(=O)[nH]c(=O)c2c1[nH]c(=S)n2CCCc1ccccc1`: “inactive”.
The entry for `COc1ccc(C2=NS(=O)(=O)N(C)C(C(=O)N3CCOCC3)=C2)cc1` is “inactive”; for `O=c1onc(-c2ccccc2)n1Cc1ccc([N+](=O)[O-])cc1` it is “inactive”; for `COc1cccc(C(=O)OCC(=O)Nc2cc(C)on2)c1OC` it is “inactive”.
The same measure for `COc1ccc(CCNC(=O)CCCn2nc(C)n3ccnc3c2=O)cc1OC`: “inactive”; for `O=C(C[C@@H]1CC[C@@H]2[C@H](COC[C@H](O)CN2C(=O)c2ccccn2)O1)NC1CCC1`: “inactive”.
Turning to `O=C(C[n+]1ccccc1)N/N=C/c1ccc(O)cc1`, the AC50 was 20.2 µM (active).
